# Source: the supplement of paper PMC6555819
# Tested on: RARb homodimer (NR concentration 270 nM)
# Assay: PBM binding z-score (relative to random genomic background probes); higher = stronger binding; sequences stand for … in GC…GCGATTGACAGCGTAGAATGAAGG
# How it was run: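 Custom Agilent 4×180K protein-binding microarrays carried double-stranded probes, each with a 34-nt variable region. These regions held direct-repeat seeds, single-nucleotide variants, half-site ablations and random human genomic background sequences. Ligand-free nuclear receptor dimers were incubated on the arrays for 1 h, antibodies against each partner (one per run) detected binding, and scanned fluorescence was regression-normalized. Binding z-scores take the random background probes as reference.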
row,Sequence,PBM binding z-score
1,CCTAGTTGGTCAGGAGGTCACGCACCGGATATGA,4.9
2,ATCTCTAGTTAAAAGTTCAGTGAATCCCGAGGAT,2.34
3,CAAACTAGGTCAAGAGGTCAACGTCCGCTTCCCG,5.63
4,CCTAGCAGGCCAACCTGGGTCACTCAAGGCTTGA,2.56
5,CCGACTGGGGCAAATGTTACCATACTCAGTACGA,0.264
6,TCTGCTAGGTCACCGATGGTCAGCTAATCTGCTA,3.6
7,ACTATTAGTTGACTGAGGGCAACCGATACGACGC,1.72
8,CAAACTAGGTCACAGAAGTCAAAGTCCGTGCGTA,3.41
9,AGTAGCAGGCCAAGTTTGGGTCACTCAAACAAAG,2.22
10,TCTGCTTGGTCAGTTGGTCAGCTAACGAGCTGCC,0.226
11,ATATGTAGGTTATCGGGTCATTGAGTTTGCGCAT,3.16
12,CCTTACGGGTCACGAGGATATAGCACGACGAGCG,3.37
13,CCGAGTAGGTTATGGGGGATTCAGGCAACGGTGA,1.28
14,TCATATAGGTAATACAGGTGAAACTCGGCATCTA,0.77
15,CCGACTGGAGCATAAGGTTACCATAAGCCAGCCC,1.28
16,CCTTACGGGTCATTCCAGGTTATAGCATCGGAGT,3.03
17,AGAATGAGGTTACCAAAGATGAGGGAAACGCTTG,0.76
18,GCTTGTATATCAAGGTTAAGAAAGACTAAGCTAA,0.176
19,TCTAGTTGGTCACGGAGCTCACACACGACGGGTA,0.591
20,GCTTACGGGTCAACGGTTATAGCATGAATAGAAT,2.84

row,Sequence,PBM binding z-score
1,TCTATTTGTTGAAGGGCAACCGACGAGTCCGTTT,1.57
2,ATCGAAAGGTCGACGAGGTGAGCATACACCGTTT,2.94
3,ACAGACAGGTGAGTGAAGGTAAATCAGCTGGACG,-0.00718
4,CCTACGGGGCCATTCAGAGGTCATTGATCATATG,4.27
5,TCTGCTAGGTGAGTTGGTCAGCTAACGAGCTGCC,-0.359
6,AGAATGAGGTTAAGCTCAGGGAAACAGAATACAT,0.601
7,CGTCCAAGGTGAAAGGTCAGTGAAGAGATGACGG,4.53
8,CCGACTGGGGCATAAGGTTGCCATAAGCCAGCCC,0.294
9,TGTCATAGTTCAAAGGTAACGTAAGTATCCACAC,2.51
10,CCTAGCAGGCCAATCTGGGTCACTCATGGCTTGA,2.19
11,GATACAGGGTCAGCTGGAGGCCAGAGTATGGAAA,3.23
12,ATACCAAGGTGATCGTGAGGTCGTCGATACTAAC,1.61
13,ATCTCGAGGTAAGACTCAGTTCAGTGAAGAACGC,0.343
14,CGAACGAGGGCATGAGATGATAGCAAATGCCGAT,0.674
15,AGTCAAAGTTCAGGACGAGGTAAGGTAAAGCACG,3.46
16,TGTCGGAGGACACGAAAGGTCAGAGCTCGACATC,4.55
17,ATCTCTAGGTAAAGATAGTTCAGTGCATGCAAAT,1.11
18,ATCCCTAGGTAAAAGTTCAGTGAATCCCGAGGAT,2.41
19,CCTTACGGGTAACTGACAGGTTATAGCATTTGGA,0.321
20,CCTGACGGGTCAAGGTTATAGCACGGGTGGTACG,3.21
